# From PubChem BioAssay (EPA / NIEHS)
# Values joined by “and” are separate entries in the source; they are usually repeats but may differ in a detail not shown here. Equal entries are not always repeated. Inconclusive results are not listed. Where a structure was tested more than once in an assay, its records may differ in their call. Active and inactive are the calls of the source. How the source made its calls, unless noted: active means hit-call score of the fitted dose curve at least 0.9, where 1 is the maximum; inconclusive means response in the unintended direction; inactive means score below 0.9.
# Key:
# [1] = biological target: Estrogen receptor (Homo sapiens) (UniProt P03372); test: OT_ERa_GFPERaERE_0120: Odyssey Thera (OT) 2-hour HeLa Transcription Induction Assay for Estrogen Receptor (AID 2283382)
# Chain of Estrogen receptor (Homo sapiens) (P03372 whole entry, looked up): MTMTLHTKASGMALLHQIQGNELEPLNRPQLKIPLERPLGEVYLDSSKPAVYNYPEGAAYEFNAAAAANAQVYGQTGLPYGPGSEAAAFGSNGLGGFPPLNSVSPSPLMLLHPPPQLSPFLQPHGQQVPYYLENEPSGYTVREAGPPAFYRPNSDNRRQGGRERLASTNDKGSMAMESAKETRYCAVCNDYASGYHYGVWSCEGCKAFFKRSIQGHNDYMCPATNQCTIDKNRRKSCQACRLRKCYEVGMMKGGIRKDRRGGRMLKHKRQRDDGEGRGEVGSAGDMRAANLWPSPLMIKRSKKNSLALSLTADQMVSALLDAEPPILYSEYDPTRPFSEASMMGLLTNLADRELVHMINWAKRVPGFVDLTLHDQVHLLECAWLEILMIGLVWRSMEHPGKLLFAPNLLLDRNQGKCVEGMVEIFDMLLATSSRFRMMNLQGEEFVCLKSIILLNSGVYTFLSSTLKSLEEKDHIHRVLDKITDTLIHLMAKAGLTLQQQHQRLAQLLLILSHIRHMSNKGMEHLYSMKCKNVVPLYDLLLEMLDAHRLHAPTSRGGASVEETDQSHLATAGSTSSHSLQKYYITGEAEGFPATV
# Procedure, shortened: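 Fluorescence-microscopy images of the GFP-ERα/ERE reporter, scored by high-content image algorithms, give the readout. HeLa exposure lasted 2 h, and only signal increase over DMSO was fitted.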
# [2] = biological target: Retinoic acid receptor RXR-alpha (Homo sapiens) (UniProt P19793); test: OT_NURR1_NURR1RXRa_0480: Odyssey Thera (OT) 8-hour HEK293T Protein Complementation Assay for Nurr1/retinoid X receptor (RXR) (AID 2283385)
# Chain of Retinoic acid receptor RXR-alpha (Homo sapiens) (P19793 whole entry, looked up, the tested form may be a part): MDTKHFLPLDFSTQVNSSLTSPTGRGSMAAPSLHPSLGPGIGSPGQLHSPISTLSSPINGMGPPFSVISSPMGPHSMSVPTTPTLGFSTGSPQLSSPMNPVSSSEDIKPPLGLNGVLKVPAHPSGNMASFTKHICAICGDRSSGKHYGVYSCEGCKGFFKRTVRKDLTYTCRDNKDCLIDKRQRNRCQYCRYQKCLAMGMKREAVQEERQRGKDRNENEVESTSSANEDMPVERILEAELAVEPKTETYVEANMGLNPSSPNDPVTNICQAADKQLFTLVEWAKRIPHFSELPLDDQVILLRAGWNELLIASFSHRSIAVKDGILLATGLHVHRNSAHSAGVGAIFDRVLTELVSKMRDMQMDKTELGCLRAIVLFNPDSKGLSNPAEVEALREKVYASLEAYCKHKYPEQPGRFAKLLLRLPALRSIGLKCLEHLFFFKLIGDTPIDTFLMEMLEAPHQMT
# Procedure, shortened: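 Interaction of Nurr1 with RXRα read as reconstituted reporter fluorescence in a HEK293T fragment-complementation system, 8 h post-treatment; increase over DMSO baseline analysed.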
# [3] = biological target: Retinoic acid receptor RXR-alpha (Homo sapiens) (UniProt P19793); test: OT_NURR1_NURR1RXRa_1440: Odyssey Thera (OT) 24-hour HEK293T Protein Complementation Assay for Nurr1/retinoid X receptor (RXR) (AID 2283386)
# Procedure, shortened: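 Gain in fluorescence, fitted relative to DMSO, reflects Nurr1–RXRα association in HEK293T cells after 24 h dosing. Bait and prey are each linked to a reporter-protein fragment that reassembles on interaction.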
# [4] = biological target: Peroxisome proliferator-activated receptor gamma (Homo sapiens) (UniProt P37231); test: OT_PPARg_PPARgSRC1_0480: Odyssey Thera (OT) 8-hour Protein-Complementation Assay for Peroxisome Proliferator-activated Receptor Gamma / SRC-1 Co-activator (AID 2283387)
# Chain of Peroxisome proliferator-activated receptor gamma (Homo sapiens) (P37231 whole entry, looked up, the tested form may be a part): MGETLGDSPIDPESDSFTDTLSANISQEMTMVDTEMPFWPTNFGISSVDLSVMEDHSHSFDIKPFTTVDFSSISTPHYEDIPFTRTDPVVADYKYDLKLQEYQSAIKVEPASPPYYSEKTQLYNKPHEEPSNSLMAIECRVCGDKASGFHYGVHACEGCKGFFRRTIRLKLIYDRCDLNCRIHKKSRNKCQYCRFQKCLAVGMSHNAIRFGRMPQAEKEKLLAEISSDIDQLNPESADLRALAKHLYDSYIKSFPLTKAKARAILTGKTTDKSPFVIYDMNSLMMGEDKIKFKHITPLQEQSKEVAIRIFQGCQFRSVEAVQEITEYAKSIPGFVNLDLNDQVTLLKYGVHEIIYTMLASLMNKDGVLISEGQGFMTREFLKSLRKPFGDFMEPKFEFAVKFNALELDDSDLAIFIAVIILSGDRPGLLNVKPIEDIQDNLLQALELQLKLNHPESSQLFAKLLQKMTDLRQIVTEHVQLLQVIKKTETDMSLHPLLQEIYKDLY
# Procedure, shortened: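 Protein-fragment complementation of split Venus YFP reports PPARg/SRC-1 interaction in HEK293T (transfected 48 h before treatment), exposed 8 h. Readout: N/C fluorescence ratio at 488 nm from imaging, Draq5 for segmentation, positive fit relative to DMSO.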
# [5] = biological target: Bile acid receptor (Homo sapiens) (UniProt Q96RI1); test: OT_FXR_FXRSRC1_0480: Odyssey Thera (OT) 8-hour HEK293T Protein-Complementation Assay for Farnesoid X receptor/SRC-1 Co-activator (AID 2283383)
# Chain of Bile acid receptor (Homo sapiens) (Q96RI1 whole entry, looked up, the tested form may be a part): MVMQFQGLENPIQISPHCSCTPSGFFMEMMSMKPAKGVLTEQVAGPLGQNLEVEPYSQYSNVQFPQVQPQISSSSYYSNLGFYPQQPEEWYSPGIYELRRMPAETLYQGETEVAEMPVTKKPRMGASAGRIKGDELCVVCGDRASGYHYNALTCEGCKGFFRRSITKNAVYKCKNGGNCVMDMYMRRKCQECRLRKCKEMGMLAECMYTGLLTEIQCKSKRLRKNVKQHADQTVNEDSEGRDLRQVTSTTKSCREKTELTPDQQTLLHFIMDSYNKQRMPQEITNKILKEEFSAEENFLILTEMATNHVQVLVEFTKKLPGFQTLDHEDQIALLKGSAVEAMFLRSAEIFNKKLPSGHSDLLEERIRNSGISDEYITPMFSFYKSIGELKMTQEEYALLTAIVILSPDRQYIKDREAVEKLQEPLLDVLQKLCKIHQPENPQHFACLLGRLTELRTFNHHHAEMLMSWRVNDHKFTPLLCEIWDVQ
# Procedure, shortened: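 Binding of FXR to coactivator SRC-1 was read as fluorescence from a reconstituted split reporter in HEK293T cells, 8 h after chemical addition. Only increases in signal versus DMSO were fit.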
# [6] = biological target: Bile acid receptor (Homo sapiens) (UniProt Q96RI1); test: OT_FXR_FXRSRC1_1440: Odyssey Thera (OT) 24-hour HEK293T Protein-Complementation Assay for Farnesoid X receptor/SRC-1 Co-activator (AID 2283384)
# Procedure, shortened: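 Protein-fragment complementation: FXR and SRC-1 fused to reporter fragments that reassemble on interaction, read by fluorescence intensity. Human HEK293T cells measured 24 h post-dose; positive-direction fit versus DMSO.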
# [7] = biological target: Peroxisome proliferator-activated receptor gamma (Homo sapiens) (UniProt P37231); test: OT_PPARg_PPARgSRC1_1440: Odyssey Thera (OT) 24-hour Protein-Complementation Assay for Peroxisome Proliferator-activated Receptor Gamma/ SRC-1 Co-activator (AID 2283388)
# Procedure, shortened: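 HEK293T transiently transfected with PPARg/SRC-1 split-Venus YFP fusions 48 h before dosing, then treated 24 h at 37C. Fixed cells imaged; nuclear/cytoplasmic 488 nm fluorescence ratio, gain of signal versus DMSO.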
# [8] = CEETOX_H295R_11DCORT: CeeTox H295R High-throughput Steroidogenesis Assay for 11-Deoxycortisol (11DCORT) (AID 2283432; active means hit-call score of the fitted dose curve at least 0.9, where 1 is the maximum; inactive means score below 0.9;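 on AC50: 11-deoxycortisol secreted into the medium measured by LC-MS/MS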); conditions: actives raise or lower the signal
# Procedure, shortened: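 Human adrenal H295R cells were prestimulated with 10 uM forskolin for 48 h, then exposed to test chemical (0.1% DMSO final) for 48 h. Medium 11-deoxycortisol was quantified by MTBE extraction and HPLC-MS/MS; bidirectional fitting relative to DMSO.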
smiles,measurement,setting,value
COc1cc(OC)c2ccc(=O)oc2c1,outcome,[1],inactive
same,outcome,[2],inactive
same,outcome,[3],inactive
same,outcome,[4],inactive
CC1=CCC(C(C)(C)O)CC1 (configuration not stated),outcome,[5],inactive
same,outcome,[6],inactive
same,outcome,[2],inactive
same,outcome,[3],inactive
same,outcome,[4],inactive
same,outcome,[7],inactive
CCC(C)C1CCCCC1=O (configuration not stated),outcome,[1],inactive
same,outcome,[2],inactive
same,outcome,[3],inactive
same,outcome,[4],inactive
CC=CC(=O)C1=C(C)C=CCC1(C)C,outcome,[8],inactive
CC(=N[Si](C)(C)C)O[Si](C)(C)C,outcome,[8],inactive
CCCCN(CCCC)CCCCCCN(CCCC)CCCC,outcome,[1],inactive
same,outcome,[2],inactive
same,outcome,[3],inactive
same,outcome,[4],inactive
OCCCO,outcome,[8],inactive
CC(=O)CC(=O)N(C)C,outcome,[6],inactive
same,outcome,[3],inactive
CC(=O)N(C)C,outcome,[4],inactive
same,outcome,[7],inactive
CCCO[Si](OCCC)(OCCC)OCCC,outcome,[1],inactive
same,outcome,[4],inactive
same,outcome,[7],inactive
C[C@]12CC[C@@H]3c4ccc(O)cc4CC[C@H]3[C@@H]1CC[C@@H]2O,outcome,[2],inactive
same,outcome,[3],inactive
same,outcome,[4],inactive
same,AC50,[8],4.37 µM (active)
O=C(O)C1=NN(c2ccc(S(=O)(=O)O)cc2)C(=O)C1,outcome,[1],inactive
same,outcome,[2],inactive
same,outcome,[3],inactive
same,outcome,[4],inactive
same,outcome,[7],inactive
CC(=O)Oc1c(C)c(C)c2c(c1C)CC[C@@](C)(CCC[C@H](C)CCC[C@H](C)CCCC(C)C)O2,outcome,[4],inactive
same,outcome,[7],inactive
CC/C(=C(\c1ccccc1)c1ccc(OCCN(C)C)cc1)c1ccccc1,AC50,[2],11.5 µM (active)
same,AC50,[3],10.4 µM (active) and 11.5 µM (active)
same,outcome,[4],inactive
same,outcome,[7],inactive
same,AC50,[8],0.136 µM (active)
same,outcome,[8],inactive
C#C[C@]1(O)CC[C@H]2[C@@H]3CCc4cc(O)ccc4[C@H]3CC[C@@]21C,AC50,[2],35.3 µM (active)
same,outcome,[2],inactive
same,AC50,[3],18.2 µM (active)
same,outcome,[3],inactive
same,outcome,[4],inactive
same,outcome,[7],inactive
same,AC50,[8],0.364 µM (active)
C=CC(O)CCCCC (configuration not stated),outcome,[2],inactive
same,outcome,[3],inactive
same,outcome,[4],inactive
same,outcome,[7],inactive
CCCCCCCCCCCCN1CCOCC1,outcome,[1],inactive
same,AC50,[2],73.6 µM (active)
same,AC50,[3],80.4 µM (active)
same,outcome,[4],inactive
same,outcome,[7],inactive
same,AC50,[8],0.559 µM (active)
CCCCCCC(C)O (configuration not stated),outcome,[1],inactive
same,outcome,[3],inactive
same,outcome,[4],inactive
same,outcome,[7],inactive
CCOCC(C)O (configuration not stated),outcome,[1],inactive
same,outcome,[6],inactive
same,outcome,[2],inactive
same,outcome,[3],inactive
same,outcome,[4],inactive
CC(C)CCCC(C)(C)O,outcome,[1],inactive
same,outcome,[2],inactive
same,outcome,[3],inactive
same,outcome,[4],inactive
same,outcome,[7],inactive
O=c1cc(-c2ccc(O)cc2)oc2cc(O)cc(O)c12,outcome,[4],inactive
same,AC50,[8],8.73 µM (active)
CC(O)CNCC(C)O (configuration not stated),outcome,[4],inactive
CCNC(=S)NCC,outcome,[1],inactive
same,outcome,[2],inactive
same,outcome,[3],inactive
same,outcome,[4],inactive
same,outcome,[7],inactive
O=C(O)CS,outcome,[1],inactive
same,outcome,[2],inactive
same,outcome,[3],inactive
same,outcome,[4],inactive
same,outcome,[7],inactive
CCCCCCCCCO,outcome,[1],inactive
same,outcome,[5],inactive
same,outcome,[2],inactive
same,outcome,[3],inactive
same,outcome,[4],inactive
same,outcome,[7],inactive
O=C(OCc1ccccc1)c1ccccc1O,outcome,[1],inactive
same,outcome,[8],inactive
CCCCC(CC)COCCO (configuration not stated),outcome,[1],inactive
same,outcome,[2],inactive
same,outcome,[3],inactive
same,outcome,[4],inactive
same,outcome,[7],inactive
OC[C@@H](O)[C@H](O)[C@@H](O)[C@@H](O)CO,outcome,[2],inactive
same,outcome,[3],inactive
same,outcome,[4],inactive
same,outcome,[7],inactive
CC(CCO)CC(C)(C)C (configuration not stated),outcome,[1],inactive
same,outcome,[4],inactive
same,outcome,[7],inactive
CC(O)CN (configuration not stated),outcome,[2],inactive
same,outcome,[3],inactive
same,outcome,[4],inactive
Cc1cccc(C)c1,outcome,[1],inactive
same,outcome,[3],inactive
same,outcome,[4],inactive
same,outcome,[7],inactive
CCCCC/C=C\C=C\C(=O)OCC,AC50,[6],81 µM (active)
same,outcome,[2],inactive
same,outcome,[4],inactive
CCCCCC1C(=O)CCC1CC(=O)OC (configuration not stated),outcome,[2],inactive
same,outcome,[4],inactive
O=Cc1ccccc1O,outcome,[4],inactive
same,outcome,[7],inactive
O=C(c1ccc(OCCN2CCCCC2)cc1)c1c(-c2ccc(O)cc2)sc2cc(O)ccc12,AC50,[2],11.9 µM (active)
same,outcome,[2],inactive
same,AC50,[3],11.9 µM (active) and 11.8 µM (active)
same,outcome,[3],inactive
same,outcome,[4],inactive
same,outcome,[7],inactive
same,outcome,[8],inactive
COC(=O)C(C)Oc1ccc(Oc2ncc(C(F)(F)F)cc2Cl)cc1 (configuration not stated),outcome,[2],inactive
same,outcome,[3],inactive
same,outcome,[4],inactive
same,outcome,[7],inactive
CCCCCCCCCOS(=O)(=O)O,outcome,[1],inactive
same,outcome,[4],inactive
same,outcome,[7],inactive
